A selection: hits, their analogues and other compounds. The true share with any hit is near 2.6%.
Jurkat NFkB inh – inhibitors of induced NF-kB luciferase reporter, primary screen, TCR NF-kB activation inhibitor project, cell-based, luminescence, uHTS; Jurkat, PMA/ionomycin-induced NF-kB luciferase reporter; inhibition, % at 4 µM; hit rate 0.53% among 330,000; AID 435003, 2010; in the data active = inhibition above about 50%
H9c2 protect – cardioprotection against H2O2-induced cell death, primary screen, uHTS, H9c2 cells, ATPLite luminescence; H9c2 cardiomyocytes, H2O2 injury protection, 2 h; AID 588492, 2011; protection from H2O2 cell death, % at 20 µM; hit rate 0.63% among 360,000;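 active = compounds giving at least 50% protection of heart cells from peroxide-induced death in the single-dose screen, raw or plate-pattern-corrected value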;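 note: 0% = DMSO wells with peroxide and 100% = DMSO wells without peroxide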
TAG inh – inhibitors of triacylglycerol accumulation, primary screen, cell-based, uHTS, fluorescence, H9c2 | inhibition, % at 12.5 µM | H9c2 cells, Nile Red lipid (TAG) fluorescence; cells loaded with 200 µM oleic acid | hit rate 0.66% among 230,000;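 active = pattern-corrected inhibition of lipid staining of at least 50% with the nuclear-stain viability signal not falling by more than 50%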;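 note: 0% = DMSO wells and 100% = triacsin C control wells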
697 NFkB inh – inhibitors of PMA/ionomycin-induced NF-kB reporter, 697 cells, primary screen, B-cell NF-kB inhibitor project, cell-based, luminescence, uHTS; 697 B-cell NF-kB luciferase reporter, 16 h; hit rate 0.33% among 330,000; inhibition, % at 4 µM; AID 435022, 2010; in the data active = inhibition above about 35%
Gli-Sufu antag – Gli-Sufu pathway antagonists, primary screen, luciferase luminescence, Sufu-KO-LIGHT cells, uHTS | AID 588413, 2011 | hit rate 0.74% among 340,000 | inhibition, % at 5 µM | Sufu-KO-LIGHT fibroblasts, Gli luciferase reporter luminescence;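 active = inhibition above about 55%, limit read from the data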;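 note: 0% = DMSO-treated cells and 100% = wells with medium but no cells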
COUP-TFII inh – NR2F2 transcriptional activity inhibitors, primary screen, cell-based, luciferase reporter, HEK293T, luminescence; COUP transcription factor 2 (Homo sapiens), P24468; HEK293T NGFI-A luciferase reporter; inhibition, % at 8.6 µM; hit rate 0.7% among 370,000;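 active = inhibition above a per-plate cutoff, mean inhibition of test wells between control levels plus 3 SD, cut at about 38% in these data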;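 note: cells cotransfected with COUP-TFII expression vector driving the NGFI-A reporter; 0% = median of COUP-TF2 test wells and 100% = reporter-only cells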
Target sequence (P24468 whole entry, looked up): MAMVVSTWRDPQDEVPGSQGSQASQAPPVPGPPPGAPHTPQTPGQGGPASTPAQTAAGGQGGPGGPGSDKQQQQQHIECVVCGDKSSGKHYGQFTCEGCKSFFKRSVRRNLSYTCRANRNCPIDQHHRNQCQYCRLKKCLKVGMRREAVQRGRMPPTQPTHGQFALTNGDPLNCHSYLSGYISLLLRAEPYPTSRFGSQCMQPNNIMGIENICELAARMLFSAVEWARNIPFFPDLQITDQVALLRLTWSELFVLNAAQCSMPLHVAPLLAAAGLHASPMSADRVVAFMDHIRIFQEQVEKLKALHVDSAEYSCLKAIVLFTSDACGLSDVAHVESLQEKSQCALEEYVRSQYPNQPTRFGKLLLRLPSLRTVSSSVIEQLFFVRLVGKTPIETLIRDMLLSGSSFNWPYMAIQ
Jurkat NFkB conf – PMA/ionomycin-induced NF-kB reporter inhibitors, Jurkat retest, confirmation, T-cell NF-kB inhibitor project, cell-based, luminescence, single concentration. shares compounds with Jurkat NFkB inh. Jurkat NF-kB luciferase, 16 h. inhibition, % at 4 µM. hit rate 27% among 2,700. AID 435020, 2010;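 active = inhibition reaching about 45% at 4 µM in either replicate, limit read from the data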;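 note: plate controls were PMA/ionomycin stimulated DMSO wells for no effect and unstimulated DMSO wells for full effect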
Starred values were filed as active, the others as inactive; nt = no result shown.

SMILES	Jurkat NFkB inh	H9c2 protect	TAG inh	697 NFkB inh	Gli-Sufu antag	COUP-TFII inh	Jurkat NFkB conf
CCOC(=O)[C@]12CCCC=C1N(Cc1ccc(OC)cc1)C(=O)[C@@H]2CC(=O)NCC12CC3CC(CC(C3)C1)C2	nt	nt	nt	nt	nt	5	nt
COc1ccc(C(=O)C(=O)N2CCN(C(=O)c3ccccc3C(F)(F)F)CC2)cc1OC	nt	nt	nt	nt	nt	-22	nt
O=c1cc(N2CCc3ccccc32)[nH]c(=O)n1-c1ccccc1Cl	15	0	-3	17	-2	-5	nt
Cc1ccc(/C=N/Nc2cccc3cccnc23)c(O)c1	-152	-18	nt	-123	-67	-8	-77
O=C(NC1C=CS(=O)(=O)C1)c1sc2ccccc2c1Cl (stereo not drawn)	56*	-6	nt	-4	7	4	18
O=C(CSc1nnc(-c2ccccc2)n1-c1ccccc1)NN=C/C=C\c1ccccc1[N+](=O)[O-]	nt	nt	nt	nt	nt	1	nt
CN(C)C=Nc1nc2c(Br)ccc(Br)c2cc1C(=O)NCC(C)(C)C	nt	nt	nt	nt	nt	5	nt
O=C(CSc1nnc(-c2cccc(Cl)c2)n1Cc1ccco1)c1ccc(F)cc1	nt	nt	nt	nt	nt	7	nt
CC(=O)c1ccc(NC(=O)c2cc(S(=O)(=O)N3CCOCC3)ccc2C)cc1	10	-3	-10	-2	6	7	nt
COc1ccc(NC(=O)c2cc3c(=O)n(C)c4ccccc4c3n2C)cc1Cl	-1	8	4	27	28	-12	nt
Cc1ccc(C(=O)Nc2ccc(S(=O)(=O)NCc3ccco3)cc2)cc1	-7	-6	nt	-43	-9	1	nt
COc1ccccc1NC1=CC(=O)CC(c2ccccc2)C1 (stereo not drawn)	52*	4	nt	-29	12	24	12
CCCCOC(=O)Nc1ccc(N2CCCCC2)cc1	-182	-9	nt	-163	-94	-58	-95
CCCC[C@H]1C2CC(OC(=O)Nc3ccc(Cl)cc3)C(C2)[C@H]2CCCCN21 (stereo partly drawn)	nt	nt	nt	nt	nt	-7	nt
Cc1nc2nc(SCC(N)=O)[nH]c2cc1Br	-13	5	-4	8	13	1	nt
COc1ccc(C(=O)Nc2nc(-c3cccs3)c(NC(C)=O)s2)cc1	-17	-1	20	25	7	-15	nt
COC(=O)[C@]12C[C@H](CC(=O)NCCCCc3ccccc3)C(=O)N(Cc3ccccc3)C1=C[C@H](COCc1ccccc1)O[C@@H]2C	nt	nt	nt	nt	nt	16	nt
Cc1ccc(COC(=O)c2cc([N+](=O)[O-])ccc2N2CCOCC2)cc1	63*	-7	81	-6	nt	-49	52*
CCOc1ccc(-n2c(SCC(=O)c3ccc4ccccc4c3)nnc2-c2ccco2)cc1	nt	nt	nt	nt	nt	6	nt
O=Cc1cn(-c2ccccc2)nc1-c1ccccc1	-22	5	nt	-5	-35	0	nt
COc1ccccc1N1CCN(C(=O)c2ccc3c(c2)nc(C)n3-c2cc(OC)c(OC)c(OC)c2)CC1	nt	nt	nt	nt	nt	-24	nt
COC(=O)C1=C(C)N(C)C(=NCC2CC2)NC1c1ccccc1 (stereo not drawn)	nt	nt	nt	nt	nt	-16	nt
CCc1cccc2sc(N3CCN(C(=O)c4ccc([N+](=O)[O-])o4)CC3)nc12	51*	2	92	-8	76*	nt	-13
Cc1ccc(/C=C2/NC(=O)N(Cc3ccccc3)C2=O)o1	-20	5	7	-42	-7	16	nt
CC(=O)C1(C(=O)NC2CCCC2)CC(c2ccccc2C(F)(F)F)=NO1 (stereo not drawn)	nt	nt	nt	nt	nt	-10	nt
SMILES	Jurkat NFkB inh	H9c2 protect	TAG inh	697 NFkB inh	Gli-Sufu antag	COUP-TFII inh	Jurkat NFkB conf
O=S(=O)(c1cc2ccccc2s1)n1c(CN2CCOCC2)nc2ccccc21	nt	nt	nt	nt	nt	9	nt
O=C(N1CCC(Cc2ccccc2)CC1)n1ncc(C(O)(c2ccccc2)c2ccccc2)n1	nt	nt	nt	nt	nt	31	nt
CCC(=O)NC(c1cccs1)c1ccc2cccnc2c1O (stereo not drawn)	63*	31	93	-41	81*	17	47*
c1ccc(-c2cccc(-c3ccccn3)n2)nc1	92*	65*	nt	-5	85*	nt	83*
COc1ccccc1CCC[C@@H](CCS(=O)(=O)C(C)C)CC1CCCCC1	nt	nt	nt	nt	nt	2	nt
COC(=O)C1CN(Cc2cn(Cc3ccc(F)cc3)nn2)CCS(=O)(=O)N1Cc1ccccc1 (stereo not drawn)	nt	nt	nt	nt	nt	-2	nt
COc1ccc(C)cc1NCc1cccc(OC)c1OC	0	-2	nt	19	4	3	nt
Cc1ccc2c(c1)N(C(=O)CSc1nncn1C)C(C)(C)c1ssc(=S)c1-2	53*	7	-16	-1	6	8	-31
CN(Cc1ccccc1)C1=CC(=[N+]2CCCCC2)CC(C)(C)C1	69*	-8	11	12	85*	75*	66*
CC(=O)N(Cc1ccc(F)cc1)C1=C(NCCc2ccccc2)C(=O)c2ccccc2C1=O	16	-24	137	7	75*	55*	nt
COc1ccc2[nH]c3c(NCc4ccco4)ncnc3c2c1	-37	nt	nt	-21	4	nt	nt
O=C(Nc1ccc(N2CCCCC2)cc1)c1ccc(F)cc1	-167	-14	-16	-158	-80	-54	-83
CCCCNC(=O)C[C@H]1C[C@@]2(C(=O)OC)C(=C[C@H](COCc3ccccc3)O[C@@H]2C)N(Cc2ccco2)C1=O	nt	nt	nt	nt	nt	7	nt
COc1ccc(-c2c(Cc3ccccc3)nc(NC(=O)c3ccccc3)n2C)cc1	nt	nt	nt	nt	nt	-5	nt
O=C(c1cc(-c2ccncc2)nc2ccccc12)N1CCN(c2ccccn2)CC1	57*	21	nt	-30	-8	-3	8
CC(=O)Nc1cccc(C(C)C2=CCCCC2)c1 (stereo not drawn)	nt	nt	nt	nt	nt	-20	nt
COc1ccc(N2C[C@@]3(O)CC[C@@H](O)[C@@H](OC)[C@@H]3[C@@]2(C)[C@H](O)CC=C(C)C)cc1	nt	nt	nt	nt	nt	-4	nt
Nc1nc(CCl)nc(N(c2ccccc2)c2ccccc2)n1	76*	1	80*	34	4	3	19
O=S1(=O)c2ccc(Br)cc2OC[C@H](Cc2ccccc2)N1Cc1cn(Cc2ccc(C(F)(F)F)cc2)nn1	nt	nt	nt	nt	nt	-4	nt
C#CCNC(=O)C[C@H]1C(=O)N(CCc2ccc(Cl)cc2)C2=CCCC[C@@]21C(=O)OCC	nt	nt	nt	nt	nt	-1	nt
COc1cc2c(c(OC)c1OC)CC(c1ccccc1)=C(c1ccccc1)CC2NC(=O)C(F)(F)F (stereo not drawn)	nt	nt	nt	nt	nt	-6	nt
O=C(CC1CCCC1)N1CC[C@H]2[C@H](CCCN2Cc2ccc(F)cc2)C1	nt	nt	nt	nt	nt	7	nt
CCOc1ccc(-c2cn3ccccc3n2)cc1	-153	-24	7	-197	-79	-18	-62
C=CCN1C(=O)[C@@H](CC(=O)NCC2CCCCC2)[C@]2(C(=O)OCC)CCCCC/C=C/12	nt	nt	nt	nt	nt	0	nt

Assay outcomes as filed in PubChem.
